40 compounds from PubChem BioAssay (NCI) can be followed below.

Each structure is given as a SMILES string. About 83,000 compounds went through this panel and 20% of them were active in at least one assay; those are over-represented in the sample as a whole.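 Method: cells in 96-well plates; compound added at one concentration; 48 h incubation; percent growth measured; values under 10 scored active.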 Active and inactive are the calls of the source.

For this experiment, the system named is HCC-2998 colon. The experiment is described as follows: NCI-60 one-dose screen, 48 h (100 = growth as untreated, 0 = no growth, -100 = all killed). The note with it: 10 µM unless noted. Here is the method: Growth inhibition of the HCC-2998 human tumor cell line is measured as a screen for anti-cancer activity. Cells are grown in 96 well plates and exposed to the test compound for 48 hours. Compounds are tested at a single concentration, which is 10^-5 M for most compounds. The reported endpoint is percent growth (GI% or GIPRCNT), where numbers from 0 - 100% represent growth inhibition, and numbers from -100% - 0 represent cell death. For example, a value of 40 represents 60% growth inhibition. A value of 0 means no net growth occurred over the course of the experiment. A value of -40 indicates 40% of cells at the beginning of the experiment died by the end of the experiment. A value of -100 means all cells are dead at the end of the experiment.
NCI-60 Human Tumor Cell Lines Screen was performed using the standard one-dose NCI protocol, which is described in more detail at https://dtp.cancer.gov/discovery_development/nci-60/default.htm.
Compounds with GIPRCNT values below 10 were considered active. Activity score was based on GIPRCNT using the following formula: […]
Score is 0 for GIPRCNT values of 100 or above, 50 for GIPRCNT values of 0, and 100 for GIPRCNT values of -100.
`O=C1c2ccccc2C(=Cc2ccccc2)c2ccccc21`: the growth is -45.7% (active).

For the compound `Cn1cc(-c2nc(-c3cn(C)c4ncccc34)cs2)c2cc(F)ccc21`, the growth was 53% (inactive).

Turning to `O=C(N/N=C\c1ccccc1O)C1CC1`, the growth was 103% (inactive).

As for `Cc1nn(-c2ccc(Br)cc2)c2nc3[nH]c(=O)[nH]c(=O)c3nc12`, the growth was 114% (inactive).

Turning to `Clc1ccccc1-c1nc(Nc2nc3ccccc3s2)nc(C(Cl)(Cl)Cl)n1`, the growth is 54.1% (inactive).

In the case of `C=C(C)[C@@H]1CC[C@]2(C)CC[C@]3(C)[C@H](CC[C@@H]4[C@@]5(C)CCCNC(C)(C)[C@@H]5CC[C@]43C)[C@@H]12`, the growth was 66% (inactive).

As to `OCCNc1nc(Nc2ccc(Cl)c(Cl)c2)nc2ccccc12`, the growth is -37.9% (active).

With `Fc1ccc(Nc2ccc3c(OCCCN4CCOCC4)cccc3n2)cc1F`, the growth is 66.3% (inactive).

For the compound `COc1cccc2c1C(=O)c1c(O)c3c(c(O)c1C2=O)C[C@@](O)(C(=O)CO)C[C@@H]3OC1C[C@H](N)[C@H](O)[C@H](C)O1` (stereo not given in full), the growth is -45.9% (active).

Turning to `Cc1cc(C)nc(NC(N)=NCCc2ccccc2)n1`, the growth is 94.5% (inactive).

For the compound `O=C1c2cccc3cccc(c23)C(=O)N1CC#Cc1ccc2c3c(cccc13)C(=O)N(CCN1CCNCC1)C2=O`, the growth is 104% (inactive).

Regarding `COc1ccc2c(c1)c(-c1nc(-c3cn(C)c4ncccc34)cs1)cn2CCN`, the growth was 55% (inactive).

In the case of `C[C@]12CC[C@@H]3c4ccc(O)cc4CC[C@H]3[C@@H]1C[C@H](O)[C@@H]2O`, the growth is 107% (inactive).

As for `COc1cc(C(=O)/C=C/c2cc(-c3ccc4c(c3)OCO4)n[nH]2)cc(OC)c1OC`, the growth is 85.4% (inactive).

For `COc1ccccc1-n1cnc(N)c1C(=O)c1cc(OC)c(OC)c(OC)c1`, the growth was 61.7% (inactive).

On to `C=C1C(=O)O[C@H]2[C@H]1CC/C(COC(=O)NCc1c[nH]c3ccccc13)=C\CC[C@@]1(C)O[C@@H]21`, for which the growth is 97.9% (inactive).

As for `CCCCCCCN(CCCCCCC)C(=N)c1ccnc2ccccc12`, the growth was -87% (active).

On to `C#CCn1c(C)cc(C)c(C#N)c1=O`, for which the growth was 105% (inactive).

As to `O=C(NO)c1ccc(Cn2c(=O)n(CCc3ccc(O)cc3)c(=O)c3ccccc32)cc1`, the growth is 79% (inactive).

Regarding `COc1cc2nc(Cl)nc(Nc3cccc(C(=O)/C=C/c4ccc(Cl)cc4)c3)c2cc1OC`, the growth is 93.4% (inactive).

With `O=C1c2cccc3cccc(c23)C(=O)N1CC#Cc1ccc2c3c(cccc13)C(=O)N(CCO)C2=O`, the growth was 106% (inactive).

Consider `N#Cc1c(-c2ccc(O)cc2)c2c(N)nn(-c3ccccc3)c2[nH]c1=O`, for which the growth is 110% (inactive).

In the case of `Oc1cc(/C=C/c2nc(N3CCOCC3)c3cc(Cl)c(Cl)cc3n2)cc(O)c1O`, the growth was 104% (inactive).

`COc1ccc(O)c(-c2cc(-c3ccc(Cl)cc3)c(C#N)c(=O)[nH]2)c1`: the growth was 70.6% (inactive).

As to `O=S(=O)(NCCNc1cc(-c2cn(-c3ccccc3)nc2-c2cccc(O)c2)ccn1)c1ccc(Br)cc1`, the growth was -61.8% (active).

On to `CC1(C)C(=O)/C(=C\c2cccnc2)C[C@]2(C)[C@H]3CC[C@@H]4[C@@H](C(=O)/C=C/c5ccncc5)CC[C@@]4(C)[C@]3(C)CC[C@@H]12`, for which the growth was 59.7% (inactive).

In the case of `C/C(Cc1ccc(Cl)cc1)=C(/c1ccc(Cl)cc1)c1ccc(OCCN2CCCC2)cc1`, the growth was 68.7% (inactive).

For the compound `CC(C)=CCC[C@](C)(O)[C@H]1CC[C@]2(C)[C@@H]1CC[C@@H]1[C@@]3(C)C/C(=C/c4ccc(Br)cc4)C(=O)C(C)(C)[C@@H]3CC[C@]12C`, the growth is 92% (inactive).

`c1ccc(-c2nc(Nc3ccc(-c4nc5ccccc5[nH]4)cc3)nc(N3CCOCC3)n2)cc1`: the growth is -80.7% (active).

In the case of `COc1cccc(NC(=O)c2sc3nc4c(cc3c2N)C(=O)CCC4)c1`, the growth is 19.9% (inactive).

For the compound `COC(=O)[C@]12CC[C@@H](C)[C@H](C)[C@@H]1C1=CC[C@@H]3[C@@]4(C)C(c5ncon5)=C[C@@](C)(CO)C4=CC[C@@]3(C)[C@]1(C)CC2`, the growth was -83.3% (active).

Consider `COC(=O)[C@]12CC[C@@H](C)[C@H](C)[C@@H]1C1=CC[C@@H]3[C@@]4(C)CC(=O)[C@H](OC(=O)c5ccco5)[C@@]5(C)COC(=C45)C[C@@]3(C)[C@]1(C)CC2`, for which the growth is 52.3% (inactive).

For `COc1cc2nc(Cl)nc(Nc3cccc(C(=O)/C=C/c4ccc(F)cc4)c3)c2cc1OC`, the growth is 49.9% (inactive).

Consider `CN(C)c1ccc(N)c2ccccc12`, for which the growth was 50.2% (inactive).

Take `Nc1c(Cl)cc(N=Nc2ccccc2)cc1Cl`: the growth was 87.1% (inactive).

Take `CC(C)=CCC/C(C)=C/CC/C(C)=C/CC/C(C)=C/CSC[C@H](NC(=O)CCCCCN1CCN(C)CC1)C(=O)NC1CCCCC1`: the growth was 63.8% (inactive).

Take `CN(C)CCCCC(C(=O)CBr)(c1ccccc1)c1ccccc1`: the growth was 71.7% (inactive).

As for `C/C(=N\NC(=O)C(C)SC(C)C(=O)N/N=C(\C)c1cccnc1)c1cccnc1` (stereo not given), the growth was 106% (inactive).

`COc1ccc(C2CC(=O)c3c(nc4ccc(Cl)cc4c3N)C2)cc1` (stereo not given): the growth is 111% (inactive).

In the case of `CN1CCN(CCOc2ccc(-c3cnc4c(-c5cccc(F)c5)cnn4c3)cc2)CC1`, the growth was 63.2% (inactive).
